# Values joined by “and” are separate entries in the source; they are usually repeats but may differ in a detail not shown here. Equal entries are not always repeated. The panel holds about 83,000 compounds, 20% with a hit somewhere; the sample as a whole holds those more often.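 Growth was measured after 48 h exposure to one concentration of compound in 96-well plates. Values under 10 count as active.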 Values without a mark were called inactive. Active and inactive are the calls of the source.
# Tested on: OVCAR-8 ovarian
# Assay: NCI-60 one-dose screen, 48 h (100 = growth as untreated, 0 = no growth, -100 = all killed)
# Conditions: 10 µM unless noted
row,SMILES,growth
1,N#CC(C#N)=Cc1cccc(F)c1,107%
2,CN(C)c1ccc(C=C2C(=O)NC(=O)NC2=O)cc1,98.5%
3,[N-]=[N+]=CC(=O)CCC(=O)C=[N+]=[N-],98.9%
4,CC1=C2[C@H]3OC(=O)[C@@H](C)[C@@H]3CC[C@@]2(C)C=CC1=O,116%
5,O=[N+]([O-])c1ccc2scc3c4ccccc4nc-3c2c1,-62.3% (active)
6,Cc1cc(NC(=O)NCCCOc2ccc(N3C(N)=NC(N)=NC3(C)C)cc2Cl)ccc1S(=O)(=O)F,31.7%
7,Nc1c(Cl)c(Cl)nc(C(=O)O)c1Cl,94.2%
8,Cn1cc(C(=O)C[n+]2ccccc2)c2ccccc21,114%
9,Nc1nc(=S)nc(N)[nH]1,104%
10,C[C@]12CCC(=O)C[C@@H]1CC[C@@H]1[C@@H]2CC[C@]2(C)[C@@H](OC(=O)N(CCCl)N=O)CC[C@@H]12,27.8%
11,NC1CN2CCC1CC2 (stereo unspecified),97.8%
12,O=C(O)C1C(C(=O)O)C2(Cl)C(Cl)=C(Cl)C1(Cl)C2(Cl)Cl (stereo unspecified),107% and 101%
13,O=C1NC(=O)C(=C/C=C/c2ccccc2)C(=O)N1,-3.62% (active)
14,O=C(O)CCCc1ccc(N(CCCl)CCCl)cc1,87.5%
15,c1ccc(CCN2CCCCC2)nc1,108%
16,O=[N+]([O-])c1cc(Br)c(O)c(Br)c1,99.1%
17,Cc1cc(Br)c([N+](=O)[O-])cc1[N+](=O)[O-],94.9%
18,C[C@]12CC[C@@H](OC(=O)N(CCCl)N=O)C[C@@H]1CC[C@@H]1[C@@H]2CC[C@]2(C)C(=O)CC[C@@H]12,58.1%

row,SMILES,growth
1,CCOC(=O)C1C(C=C(C)C)C1(C)C (stereo unspecified),99.6%
2,N[C@@H](CCC(=O)CCl)C(=O)O,108% [20 µM]
3,Oc1ccc(O)c(Cl)c1,90.4% and 102%
4,CC(C)c1cccc(C(C)C)c1O,102%
5,N#CC(C#N)=C(C#N)C#N,96%
6,CC(C)CCC1C(=O)NC(=O)NC1=O,98.4%
7,C[C@H](O)CCC(=O)c1ccoc1,97.7%
8,CCCCCCCCCCCCCCCCCC1OCC(COC(=O)O[C@@H](C(=O)O[C@H]2C[C@@]3(O)[C@@H](OC(=O)c4ccccc4)[C@@H]4[C@]5(OC(C)=O)CO[C@@H]5C[C@H](O)[C@@]4(C)C(=O)[C@H](OC(C)=O)C(=C2C)C3(C)C)[C@@H](NC(=O)c2ccccc2)c2ccccc2)O1 (stereo partly specified),48.9%
9,O=c1[nH]c(=O)[nH]c(=O)[nH]1,106%
10,O=CC1(c2ccccc2)CCN(Cc2ccccc2)CC1,105%
11,CC(=O)c1cccc(S(=O)(=O)F)c1,106%
12,CC(=O)Nc1nc2c(s1)C1=CC[C@H]3[C@@H]4CC[C@H](OC(C)=O)[C@@]4(C)CC[C@@H]3[C@@]1(C)CC2,70.8%
13,CC1=CC(=O)CCC12CCOC2=O (stereo unspecified),100%
14,CCC1CCC(=O)O1 (stereo unspecified),109% and 118%
15,CN(C)C(=S)SSC(=S)N(C)C,95.4% and 104%
16,ClC1OC(Cl)(Cl)C(Cl)(Cl)OC1(Cl)Cl (stereo unspecified),101%
17,COc1ccc(N)cc1OC,115%

# Tested on: OVCAR-5 ovarian
# Assay: as above
# Conditions: 10 µM unless noted
row,SMILES,growth
1,N#CC(C#N)=Cc1cccc(F)c1,98.4%
2,CN(C)c1ccc(C=C2C(=O)NC(=O)NC2=O)cc1,77.9%
3,[N-]=[N+]=CC(=O)CCC(=O)C=[N+]=[N-],107%
4,CC1=C2[C@H]3OC(=O)[C@@H](C)[C@@H]3CC[C@@]2(C)C=CC1=O,90.7%
5,O=[N+]([O-])c1ccc2scc3c4ccccc4nc-3c2c1,-77.1% (active)
6,Cc1cc(NC(=O)NCCCOc2ccc(N3C(N)=NC(N)=NC3(C)C)cc2Cl)ccc1S(=O)(=O)F,43.1%
7,Nc1c(Cl)c(Cl)nc(C(=O)O)c1Cl,111%
8,Cn1cc(C(=O)C[n+]2ccccc2)c2ccccc21,105%
9,Nc1nc(=S)nc(N)[nH]1,89.1%
10,C[C@]12CCC(=O)C[C@@H]1CC[C@@H]1[C@@H]2CC[C@]2(C)[C@@H](OC(=O)N(CCCl)N=O)CC[C@@H]12,42.6%
11,NC1CN2CCC1CC2 (stereo unspecified),95.5%
12,O=C(O)C1C(C(=O)O)C2(Cl)C(Cl)=C(Cl)C1(Cl)C2(Cl)Cl (stereo unspecified),91.4% and 108%
13,O=C1NC(=O)C(=C/C=C/c2ccccc2)C(=O)N1,37%
14,c1ccc(CCN2CCCCC2)nc1,98.6%
15,O=[N+]([O-])c1cc(Br)c(O)c(Br)c1,115%
16,Cc1cc(Br)c([N+](=O)[O-])cc1[N+](=O)[O-],107%
17,C[C@]12CC[C@@H](OC(=O)N(CCCl)N=O)C[C@@H]1CC[C@@H]1[C@@H]2CC[C@]2(C)C(=O)CC[C@@H]12,114%
18,CCOC(=O)C1C(C=C(C)C)C1(C)C (stereo unspecified),80.5%

row,SMILES,growth
1,N[C@@H](CCC(=O)CCl)C(=O)O,98% [20 µM]
2,Oc1ccc(O)c(Cl)c1,112% and 113%
3,CC(C)c1cccc(C(C)C)c1O,106% and 112%
4,N#CC(C#N)=C(C#N)C#N,101%
5,CC(C)CCC1C(=O)NC(=O)NC1=O,107%
6,COc1ccc(N)cc1N,98.5%
7,CC1OC(=O)C(C(C)C)NC(=O)C(C(C)C)OC(=O)C(C(C)C)NC(=O)C(C)OC(=O)C(C(C)C)NC(=O)C(C(C)C)OC(=O)C(C(C)C)NC(=O)C(C)OC(=O)C(C(C)C)NC(=O)C(C(C)C)OC(=O)C(C(C)C)NC1=O (stereo unspecified),-39.6% (active)
8,C[C@H](O)CCC(=O)c1ccoc1,106%
9,CCCCCCCCCCCCCCCCCC1OCC(COC(=O)O[C@@H](C(=O)O[C@H]2C[C@@]3(O)[C@@H](OC(=O)c4ccccc4)[C@@H]4[C@]5(OC(C)=O)CO[C@@H]5C[C@H](O)[C@@]4(C)C(=O)[C@H](OC(C)=O)C(=C2C)C3(C)C)[C@@H](NC(=O)c2ccccc2)c2ccccc2)O1 (stereo partly specified),55.5%
10,O=c1[nH]c(=O)[nH]c(=O)[nH]1,103%
11,O=CC1(c2ccccc2)CCN(Cc2ccccc2)CC1,107%
12,CC(=O)c1cccc(S(=O)(=O)F)c1,90.5%
13,CC(=O)Nc1nc2c(s1)C1=CC[C@H]3[C@@H]4CC[C@H](OC(C)=O)[C@@]4(C)CC[C@@H]3[C@@]1(C)CC2,92.7%
14,CC1=CC(=O)CCC12CCOC2=O (stereo unspecified),96.7%
15,CCC1CCC(=O)O1 (stereo unspecified),106% and 111%
16,CN(C)C(=S)SSC(=S)N(C)C,97.4% and 110%
17,ClC1OC(Cl)(Cl)C(Cl)(Cl)OC1(Cl)Cl (stereo unspecified),93.4%
18,COc1ccc(N)cc1OC,104%

# Source: PubChem BioAssay (NCI)
